Bcl-xL primary = Bcl-xL (human) inhibition | GST-Bcl-xL / FITC-Bim BH3 peptide fluorescence polarization | AID 2129 | 320,000 tested, 0.7% active | inhibition, % at 10.9 µM | Q07817;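 active = inhibition above the mean of all tested compounds plus 3 SD, cutoff set per campaign, cut at about 30% in these data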;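 also: inhibitors lower millipolarization by displacing the labeled peptide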
MEX-5 binding = C. elegans MEX-5 TCR-2 RNA binding activity. MEX-5/FITC-TCR2 RNA binding, fluorescence polarization; active compounds read low. activity score (negative = inhibition of binding), % at 10 µM. 300,000 tested, 0.38% active;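 active = inhibition past about -25% in most replicates, and total fluorescence under double the plate's negative control median, limit read from the data; inconclusive = replicates evenly split on the limit, or fluorescence at least double controls; inactive = too little inhibition in most replicates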
GLD-1 TGE inh = GLD-1-TGE RNA interaction inhibition (C. elegans) | purified GLD-1 + fluorescein TGE RNA, fluorescence polarization | inhibition, % at 5.96 µM | 320,000 tested, 0.44% active | AID 2280;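 active = percent inhibition above a per-plate cutoff, the plate mean of test compounds plus 3 SD, cut at about 30% in these data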
eLon inh = inhibitors of E. coli Lon protease | inhibition, % at 7.94 µM | 360,000 tested, 0.42% active | P0A9M0 | purified E. coli Lon protease, fluorescence polarization; in the data active = inhibition above about 13%, passing the limit was not always enough
Target sequence (P0A9M0 whole entry, looked up): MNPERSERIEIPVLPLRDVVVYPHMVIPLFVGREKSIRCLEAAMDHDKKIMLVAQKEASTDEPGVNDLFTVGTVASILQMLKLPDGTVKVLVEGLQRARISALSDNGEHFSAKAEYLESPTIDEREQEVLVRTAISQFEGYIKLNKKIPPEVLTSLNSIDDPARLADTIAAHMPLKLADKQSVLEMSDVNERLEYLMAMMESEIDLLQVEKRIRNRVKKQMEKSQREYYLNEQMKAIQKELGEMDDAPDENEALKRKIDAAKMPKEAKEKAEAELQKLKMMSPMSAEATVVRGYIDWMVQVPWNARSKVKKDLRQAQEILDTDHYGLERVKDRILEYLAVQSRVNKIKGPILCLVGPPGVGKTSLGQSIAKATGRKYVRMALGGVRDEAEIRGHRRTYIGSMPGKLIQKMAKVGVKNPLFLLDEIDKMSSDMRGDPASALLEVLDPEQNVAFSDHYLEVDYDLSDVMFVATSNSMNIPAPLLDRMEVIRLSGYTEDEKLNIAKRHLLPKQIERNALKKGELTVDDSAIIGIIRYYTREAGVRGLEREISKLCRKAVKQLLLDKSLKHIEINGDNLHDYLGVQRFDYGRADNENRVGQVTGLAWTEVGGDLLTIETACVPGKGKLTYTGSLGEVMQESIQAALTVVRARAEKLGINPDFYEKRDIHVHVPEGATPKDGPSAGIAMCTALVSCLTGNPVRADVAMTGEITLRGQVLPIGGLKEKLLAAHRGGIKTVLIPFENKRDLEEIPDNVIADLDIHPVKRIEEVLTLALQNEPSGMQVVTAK
C-LANA FP = blocks KSHV LANA C-terminal domain binding to DNA | MBP-C-LANA/FAM-LBS DNA binding, fluorescence polarization | inhibition, % at 9 µM | 340,000 tested, 0.078% active | AID 504423;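 active = highest replicate inhibition at or above 60% at 9 µM, even if other replicates fall short; inactive = all replicates below 60% inhibition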
Keap1 Nrf2 FP = inhibitors of human Keap1-Nrf2 protein-protein interaction | Q14145 | Keap1 Kelch-Nrf2 peptide fluorescence polarization, 1536-well | inhibition, % at 9.4 µM | 340,000 tested, 0.15% active; in the data active = inhibition above about 12%; inconclusive = no clear call, values can overlap the other calls; inactive = below about 7.3%;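 also: human Keap1 Kelch domain with fluorescein labeled Nrf2 9mer peptide probe; higher means more block of Keap1 binding to Nrf2 peptide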
GLD-1 TGE cf = GLD-1 TGE RNA interaction inhibition, confirmation. shares compounds with GLD-1 TGE inh. GLD-1/FL-TGE RNA fluorescence polarization, biochemical. inhibition, % at 5.96 µM. 550 tested, 10% active;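 active = average inhibition across triplicates above the hit cutoff set in the primary screen, cut at about 32% in these data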
Large screens that a line does not name were inactive (follow-up assays come after a bar, where shown). The list is not random: actives were taken first. Their share in the collection is about 1.2%.

O=C1CCCC2=C1Sc1ccccc1N2	Bcl-xL primary 58, GLD-1 TGE inh 31 | GLD-1 TGE cf inactive
CCOC(=O)C1CCCN(S(=O)(=O)c2ccc(S(=O)(=O)N3CCCC3)cc2)C1 (stereo not given)	GLD-1 TGE inh 38 | GLD-1 TGE cf inactive
CCn1c(CSc2ncccn2)nnc1SCC(=O)N1CCc2ccccc21	Bcl-xL primary 99, GLD-1 TGE inh 36 | GLD-1 TGE cf inactive
O=C(CN1CCCCCCC1)Nc1cc(Cl)cc(Cl)c1	GLD-1 TGE inh 33 | GLD-1 TGE cf inactive
CCN(c1ccccc1)S(=O)(=O)c1ccc(Cl)c(NC(=O)CSc2n[nH]c(N)n2)c1	GLD-1 TGE inh 39 | GLD-1 TGE cf inactive
CCCCNc1c(N)n(CCCC)c(=O)[nH]c1=O	Bcl-xL primary 36, MEX-5 binding inconclusive, GLD-1 TGE inh 37 (no result: eLon inh, C-LANA FP, Keap1 Nrf2 FP) | GLD-1 TGE cf 79
Cc1ccc(OCC(=O)c2ccc(Cl)s2)c([N+](=O)[O-])n1	GLD-1 TGE inh 31 | GLD-1 TGE cf inactive
Cc1ccc(C)c(OCC(=O)N/N=C/c2ccc(N3CCOCC3)cc2)c1	none (no result: Bcl-xL primary, MEX-5 binding, GLD-1 TGE inh, C-LANA FP, Keap1 Nrf2 FP)
CCN1CCN(Cc2ccc(NC(=O)c3ccc(C)c(NC(=O)c4ccnnc4)c3)cc2C(F)(F)F)CC1	GLD-1 TGE inh 39 | GLD-1 TGE cf inactive
CCOC(=O)c1cc2c(ccn2C)n1CC(=O)N(Cc1ccccc1)c1ccccc1	GLD-1 TGE inh 36 | GLD-1 TGE cf 56
COc1ccc2cc(C(=O)N3CCc4ccccc43)[nH]c2c1	none
CCOC(=O)c1ccc2ncc(C(=O)OCC)c(NCc3ccco3)c2c1	Bcl-xL primary 33, GLD-1 TGE inh 39 | GLD-1 TGE cf inactive
COc1ccccc1CNS(=O)(=O)c1c(C)cc(C)cc1C	none (no result: Bcl-xL primary, MEX-5 binding, GLD-1 TGE inh, C-LANA FP, Keap1 Nrf2 FP)
CCNC(=O)CC1SC(=Nc2ccc(C)c([N+](=O)[O-])c2)N(C)C1=O (stereo not given)	GLD-1 TGE inh 31 (no result: C-LANA FP, Keap1 Nrf2 FP) | GLD-1 TGE cf inactive
CC1=C/C(=C(/c2ccc(O)c(C)c2)c2ccccc2S(=O)(=O)O)C=CC1=O	none (no result: MEX-5 binding)
Cc1cccc(C)c1NC(=O)/C(C#N)=C/c1ccsc1	none
COc1ccc(C(=O)ON=C(C)c2nccs2)cc1	none (no result: Bcl-xL primary, MEX-5 binding, GLD-1 TGE inh, C-LANA FP, Keap1 Nrf2 FP)
O=C(CC1N=C2c3ccccc3N=C(SCc3ccc(Cl)cc3)N2C1=O)NCc1ccco1 (stereo not given)	GLD-1 TGE inh 39 (no result: MEX-5 binding) | GLD-1 TGE cf inactive
O=C(/C=C/c1ccc(O)c(O)c1)O[C@@H]1C[C@](O)(C(=O)O)C[C@@H](O)[C@H]1O	none
OCC[C@@H]1C[C@H](O)[C@@H](O)[C@]2(OCc3ccc(CO)cc32)O1	none (no result: Bcl-xL primary, MEX-5 binding, GLD-1 TGE inh, C-LANA FP, Keap1 Nrf2 FP)
CCOC(=O)c1c(C)oc2c1c(C=NCC1CCCO1)c(O)c1ccccc12 (stereo not given)	none (no result: Bcl-xL primary, MEX-5 binding, GLD-1 TGE inh)
CCc1nc2ccc(C(=O)Nc3ccc(OC)c(OC)c3)cn2c1N(CCC(C)C)CCN(C)C	none (no result: Bcl-xL primary, MEX-5 binding, GLD-1 TGE inh, C-LANA FP, Keap1 Nrf2 FP)
CCOC(=O)c1c2c(n(Cc3ccccc3)c1C)C(=O)C(=O)c1ccccc1-2	none (no result: Bcl-xL primary, MEX-5 binding, GLD-1 TGE inh, C-LANA FP)
Cc1ccc(CSC2=Nc3ccccc3C3=NC(CCC(=O)NCc4ccco4)C(=O)N23)cc1 (stereo not given)	none
O=C(Cn1c2c(c(-c3ccccc3Cl)cc1=O)CCC2)NCC1CCCO1 (stereo not given)	none
CCCCn1c(N)c(NCCC)c(=O)[nH]c1=O	Bcl-xL primary 35, GLD-1 TGE inh 31 | GLD-1 TGE cf inactive
O=c1oc(/C=C/c2ccccc2)nc2sc3c(c12)CCC3	none
CSC1=NC(C)(C)CC2(C)Nc3ccccc3N12 (stereo not given)	GLD-1 TGE inh 47 | GLD-1 TGE cf inactive
COc1ccc(Cl)cc1NS(=O)(=O)c1cccc(C(=O)NC2CC2)c1	none (no result: Bcl-xL primary, MEX-5 binding)
CCOC(=O)c1cc(C#N)c(SCC(=O)O)[nH]c1=O	none
CCOC(=O)c1cc2c(ccn2C)n1CC(=O)N(Cc1ccccc1)c1ccc(F)cc1	GLD-1 TGE inh 37 | GLD-1 TGE cf 47
COc1ccc(/C=C(\CC(=O)O)c2nc3ccccc3s2)cc1O	GLD-1 TGE inh 55 | GLD-1 TGE cf 39
Cc1ccc2c(c1)C(=O)CCN2	none
CCn1ccnc1CN(C)C(=O)C1CCC(=O)N(Cc2cccc(F)c2)C1 (stereo not given)	none
